We go through eleven molecules from PubChem BioAssay (NCATS).

A short description of test [1]: AP1 Signaling Pathway (AID 357).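 Also: ME-180 reporter cells stimulated with EGF at its EC50 level; % is scaled to controls: 0 for no effect and ±100 for the full control effect.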 In outline:
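AP-1-bla ME-180 cells, Opti-MEM + 0.5% dialyzed FBS, plated overnight 37 °C. Cpd titration + EC50 EGF, 5 h 37 °C. CCF4 2.5 h RT; ex 405, em 460/530 ratio → %activity, AC50.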

For test [2], the target named is Cytochrome P450 1A2 (Homo sapiens) (UniProt P05177). Put plainly: p450-cyp1a2 (AID 410; calls by dose curve; also: potency is read from the fitted curve at half-maximal effect;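 as to activity change, negative = inhibition: -100% = full effect of reference inhibitor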). In outline: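 O-Demethylation of luciferin 6' methyl ether by human CYP1A2 is monitored as luciferase luminescence. Substrate sits at Km (100uM); enzyme is 20nM. Values are scaled to 57 uM furafylline as maximal inhibition.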
The nature of test [3]: NFAT Signaling Pathway (AID 444).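 Also: carbachol stimulus at about its EC50 of 1 µM final; % is scaled to controls: 0 for no effect and ±100 for the full control effect.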 To be noted: Jurkat NFAT-bla M1, carbachol, beta-lactamase ratio, 5 h. The procedure, abridged:
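Read-out: CCF4 FRET ratio (460 nm/530 nm) after 1 h RT dye loading, used for %activity and AC50 from titration series. Cells: Jurkat NFAT-β-lactamase/M1 line, treated with compound plus 1 uM carbachol for 5 h, 37 °C.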

Test [4] is described as follows: Stat Signaling Pathway (AID 446).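 Also: ME-180 cervical cancer cells given 40 pM IL-6 alongside compound; SIE-controlled beta-lactamase reporter measured as 460/530 nm FRET emission ratio; % is scaled to controls: 0 for no effect and ±100 for the full control effect.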 To be noted: ME-180 (cervical carcinoma) SIE beta-lactamase reporter, IL-6 stimulated, 5 h. The procedure, abridged: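 Compound effects on IL-6-induced STAT reporter activity were measured in ME-180 cells. After overnight culture, cells were co-treated with 40 pM IL-6 for 5 hrs before beta-lactamase substrate loading at room temperature.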
For test [5], the target named is Glucocorticoid receptor (Homo sapiens) (UniProt P04150). The test can be described thus: GR-GFP Redistribution (AID 450;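 active = compounds whose dose series gives a full or clear partial fitted curve of increased nuclear translocation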; also: potency is read from the fitted curve at half-maximal effect). To be noted: U2OS GR-GFP nuclear translocation, laser cytometry, 2 h.
Test [6] shares this target. The test can be described thus: GR-EFC Redistribution (AID 451; calls by dose curve; also: potency is read from the fitted curve at half-maximal effect). To be noted: CHO-K1 GR-EFC translocation, beta-gal luminescence, 2 h. The procedure, abridged: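 Translocation of GR-ED fusion to nuclear EA restores b-gal, read by luminescence after 1 h room-temperature detection. Engineered CHO-K1 biosensor cells, 1,000/well, exposed 2 h at 37 C to titrations up to 46 uM final.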

For test [7], the target named is Mitogen-activated protein kinase 10 (Mus musculus) (UniProt Q61831). The test can be described thus: JNK3 AlphaScreen Assay (AID 530).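 Also: kinase came from lysate of stimulated human HepG2 cells; signal reports phosphorylation of biotinylated GST-cJun 1-79 at Ser73 with 10 µM ATP; % is scaled to controls: 0 for no effect and ±100 for the full control effect.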 In outline: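 qHTS titrations with 15 min compound pre-incubation before adding ATP (10 uM final). Read-out: AlphaScreen of Ser73-phosphorylated biotin-GST-cJun using HepG2 lysate JNK3 activated by IL-1β and TNFα.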
Background: In Alpha technology, singlet oxygen from a donor bead excites a nearby acceptor bead.

The nature of test [8]: Cell Viability - Jurkat (AID 426;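 active = dose-dependent loss of cell ATP signal giving a full or clear fitted curve, ranked by lower potency value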; also: potency is read from the fitted curve at half-maximal effect). To be noted: qHTS. The procedure, abridged: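 Cells of the human T-cell leukemia line Jurkat (E6-1) are seeded at 5000 per well, treated with compound across a concentration range for 40 hours at 37 °C, then lysed with CellTiter-Glo; luminescence reports ATP.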
A short description of test [9]: Cell Viability - MRC5 (AID 434; calls by dose curve;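 also: potency is read from the fitted curve at half-maximal effect; potency reflects cytotoxicity seen as loss of intracellular ATP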). To be noted: MRC5 lung fibroblast viability, qHTS. In outline:
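AC50 values come from Hill-equation fits of intracellular ATP loss, measured by CellTiter-Glo luminescence. Normal lung fibroblasts (MRC5) had 40 hr compound treatment at 37 C, normalized between DMSO and 100 uM tamoxifen.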

Test [10] in a line: Cell Viability - N2a (AID 540; active = well fitted curve in the direction sought with a large enough effect; an effect the other way counts as inactive or inconclusive;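 also: plate controls were DMSO alone for no effect and tamoxifen control for full effect; nearly all actives have a fitted effect of over 45% in size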). To be noted: N2a mouse neuroblastoma cell viability; at 92.2 µM (top of the series). In outline:
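Cytotoxicity was scored as loss of cellular ATP in N2a cells, a mouse neuroblastoma line. Compounds are applied in a qHTS concentration series for 40 hr at 37 °C.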

Test [11] in a line: Cell Viability - NIH 3T3 (AID 541; active = well fitted curve in the direction sought with a large enough effect; an effect the other way counts as inactive or inconclusive;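 also: plate controls were DMSO alone for no effect and tamoxifen positive control for full effect; nearly all actives have a fitted effect of over 25% in size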). To be noted: NIH 3T3 cell viability, qHTS; activity change, negative = cytotoxicity: at 92.2 µM (top of the series). In outline:
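Cells seeded at 1000/well, rested 5 hr at 37 °C, then dosed and incubated 40 hr at 37 °C. CellTiter-Glo added, 20 min room temperature, luminescence read. AC50 by Hill fit.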
A general note: qHTS replaces the single test concentration by a dilution series.

Test [12] in a line: Cell Viability - H-4-II-E (AID 543; active = well fitted curve in the direction sought with a large enough effect; an effect the other way counts as inactive or inconclusive; also: nearly all actives have a fitted effect of over 35% in size; also: potency is read from the fitted curve at half-maximal effect). The procedure, abridged:
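Cells seeded at 1500 per well and rested 5 hr; compounds added; 40 hr incubation at 37 °C; CellTiter-Glo added, 20 min at room temperature; luminescence read. Hill-equation fits gave AC50.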

The nature of test [13]: Cell Viability - SH-SY5Y (AID 544; active = well fitted curve in the direction sought with a large enough effect; an effect the other way counts as inactive or inconclusive;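 also: 0% = DMSO alone and -100% = 100 µM tamoxifen; nearly all actives have a fitted effect of over 55% in size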). To be noted: SH-SY5Y neuroblastoma cell viability; viability change, negative = cytotoxic: at 92.2 µM (top of the series). The procedure, abridged:
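Cells were plated at 1500 per well and allowed 5 hr at 37 °C. Compounds were added across a concentration range and incubated 40 hr at 37 °C. CellTiter-Glo was added for 20 min at room temperature before luminescence reading.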

Test [14] is described as follows: Cell Viability - Renal Proximal Tubule (AID 545; active = well fitted curve in the direction sought with a large enough effect; an effect the other way counts as inactive or inconclusive;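 also: 0% = DMSO only and -100% = 100 µM tamoxifen; nearly all actives have a fitted effect of over 40% in size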). To be noted: renal proximal tubule cells viability; at 91.7 µM (top of the series) unless noted. In outline:
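In this qHTS format, normal rat kidney-derived proximal tubule cells in complete culture medium receive compound titrations, then sit 40 hours at 37 °C before luciferase-based ATP quantitation; potency is reported as AC50 from concentration-response curves.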

In test [15] the target is Lysosomal acid glucosylceramidase (Homo sapiens) (UniProt P04062). The test can be described thus: Glucocerebrosidase-p2 (AID 348; in the data active = potency below about 10 µM; also: potency is read from the fitted curve at half-maximal effect). To be noted: purified GBA, blue fluorogenic substrate, 40 min. The procedure, abridged: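 Normal human glucocerebrosidase (0.2 nM) with blue fluorogenic substrate (80 uM final) in citrate/phosphate pH 5.9 with 10mM sodium taurocholate, 0.01% tween-20; 40 min RT, NaOH/glycine stop; fluorescence Ex 365/Em 440; AC50 from a titration from 0.6 nM upwards.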

Test [16] in a line: Cell Viability - Hek293 (AID 427;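 active = compounds whose dose-response curve shows a full or clear partial loss of cell viability, called from curve shape rather than a numeric limit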;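 also: potency is read from the fitted curve at half-maximal effect; cells exposed to compound for 40 hours at 37 °C before reading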). To be noted: qHTS. In outline:
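Luminescent ATP read-out (CellTiter-Glo, 20 min RT) after 40 hr compound exposure at 37 °C in complete medium. Signal normalized to DMSO (basal) and 100 uM tamoxifen (100% inhibition); concentration-response fitted with the standard Hill equation to give AC50.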

A short description of test [17]: Cell Viability - HepG2 (AID 433; calls by dose curve;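 also: potency is read from the fitted curve at half-maximal effect; potency for ATP loss meaning cytotoxicity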). To be noted: qHTS. The procedure, abridged:
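In this qHTS format, a 40 h, 37 °C compound incubation of HepG2 cells in complete medium precedes a 20 min CellTiter-Glo step at room temperature. Tamoxifen and doxorubicin serve as positive controls; Hill-equation fits yield AC50.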

The nature of test [18]: Cell Viability - SK-N-SH (AID 435; calls by dose curve;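 also: potency is read from the fitted curve at half-maximal effect; compound exposure lasted 40 h at 37 °C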). To be noted: SK-N-SH neuroblastoma cell viability qHTS. In outline: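 Human neuroblastoma line, 40 h exposure at 37 °C, ATP quantified via luciferase luminescence; DMSO and 100 uM tamoxifen define 0 and 100% inhibition for AC50 fitting.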
The nature of test [19]: Cell Viability - HUV-EC-C (AID 542; active = well fitted curve in the direction sought with a large enough effect; an effect the other way counts as inactive or inconclusive; also: % is scaled to controls: 0 for no effect and ±100 for the full control effect; nearly all actives have a fitted effect of over 35% in size). The procedure, abridged: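 Cells were seeded at 1000 per well and incubated 5 hr at 37 °C before compound addition. After 40 hr at 37 °C, CellTiter-Glo reagent was added for 20 min and luminescence read. AC50 values came from Hill-equation modelling.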
Test [20] can be described thus: Cell Viability - Mesenchymal (AID 546; active = well fitted curve in the direction sought with a large enough effect; an effect the other way counts as inactive or inconclusive;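 also: cells exposed to compound for 40 hours before reading; 0% = DMSO only and -100% = 100 µM tamoxifen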). The procedure, abridged: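 CellTiter-Glo luminescence (intracellular ATP, 20 min room temperature) after 40 hr compound exposure at 37 °C of 1000 glomerulus-derived human kidney mesenchymal cells/well; AC50 values obtained by fitting qHTS concentration-response data to the Hill equation.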

Where “and” joins values, the source holds several entries; their conditions need not be identical. Identical values can stand only once. Unmarked numbers belong to inactive results. Inconclusive results are not listed. Calls of active or inactive are those of the source. Unless noted, calls follow the shape of the dose curve; as a rule, active = well fitted curve in either direction with a large enough effect (not every such curve was filed as active); inconclusive = small, poorly fitted or top-dose-only effect, or another doubt; inactive = flat fitted curve, though single readings scatter.

Sequence of Cytochrome P450 1A2 (Homo sapiens) (P05177 whole entry, looked up): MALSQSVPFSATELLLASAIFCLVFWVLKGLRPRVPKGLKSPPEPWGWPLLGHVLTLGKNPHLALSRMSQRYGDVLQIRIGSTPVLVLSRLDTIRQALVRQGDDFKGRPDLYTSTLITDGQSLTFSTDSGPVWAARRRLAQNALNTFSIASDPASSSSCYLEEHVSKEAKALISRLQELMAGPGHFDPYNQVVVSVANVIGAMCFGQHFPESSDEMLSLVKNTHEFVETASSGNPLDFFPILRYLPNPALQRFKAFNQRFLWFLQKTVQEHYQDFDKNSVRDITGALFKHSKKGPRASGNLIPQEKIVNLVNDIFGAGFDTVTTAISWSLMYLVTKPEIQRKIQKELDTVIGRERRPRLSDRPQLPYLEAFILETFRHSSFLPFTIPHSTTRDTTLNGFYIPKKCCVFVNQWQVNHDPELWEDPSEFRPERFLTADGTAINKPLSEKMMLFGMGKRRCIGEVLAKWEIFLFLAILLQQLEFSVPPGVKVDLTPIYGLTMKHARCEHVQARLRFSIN
Sequence of Glucocorticoid receptor (Homo sapiens) (P04150 whole entry, looked up, the tested form may be a part): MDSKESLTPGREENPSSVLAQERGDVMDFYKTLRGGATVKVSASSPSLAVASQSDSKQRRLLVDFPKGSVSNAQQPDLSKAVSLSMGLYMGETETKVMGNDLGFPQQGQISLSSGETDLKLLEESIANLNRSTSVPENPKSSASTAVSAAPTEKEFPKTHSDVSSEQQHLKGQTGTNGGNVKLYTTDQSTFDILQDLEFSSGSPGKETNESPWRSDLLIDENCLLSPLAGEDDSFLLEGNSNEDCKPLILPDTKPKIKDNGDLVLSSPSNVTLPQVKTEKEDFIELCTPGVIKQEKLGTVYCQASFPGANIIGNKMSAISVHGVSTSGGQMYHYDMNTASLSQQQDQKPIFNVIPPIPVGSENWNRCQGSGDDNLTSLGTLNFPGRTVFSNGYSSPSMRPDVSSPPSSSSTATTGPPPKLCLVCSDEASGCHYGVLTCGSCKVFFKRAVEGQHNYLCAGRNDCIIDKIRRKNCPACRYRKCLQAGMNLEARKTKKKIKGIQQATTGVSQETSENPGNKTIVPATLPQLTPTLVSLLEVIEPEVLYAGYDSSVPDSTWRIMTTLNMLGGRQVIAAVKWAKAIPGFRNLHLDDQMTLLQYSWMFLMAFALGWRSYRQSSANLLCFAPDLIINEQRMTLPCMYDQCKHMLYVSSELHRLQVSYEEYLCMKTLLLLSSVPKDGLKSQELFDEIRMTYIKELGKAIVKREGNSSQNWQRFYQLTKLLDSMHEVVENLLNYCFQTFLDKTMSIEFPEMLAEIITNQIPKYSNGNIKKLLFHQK
Sequence of Lysosomal acid glucosylceramidase (Homo sapiens) (P04062 whole entry, looked up): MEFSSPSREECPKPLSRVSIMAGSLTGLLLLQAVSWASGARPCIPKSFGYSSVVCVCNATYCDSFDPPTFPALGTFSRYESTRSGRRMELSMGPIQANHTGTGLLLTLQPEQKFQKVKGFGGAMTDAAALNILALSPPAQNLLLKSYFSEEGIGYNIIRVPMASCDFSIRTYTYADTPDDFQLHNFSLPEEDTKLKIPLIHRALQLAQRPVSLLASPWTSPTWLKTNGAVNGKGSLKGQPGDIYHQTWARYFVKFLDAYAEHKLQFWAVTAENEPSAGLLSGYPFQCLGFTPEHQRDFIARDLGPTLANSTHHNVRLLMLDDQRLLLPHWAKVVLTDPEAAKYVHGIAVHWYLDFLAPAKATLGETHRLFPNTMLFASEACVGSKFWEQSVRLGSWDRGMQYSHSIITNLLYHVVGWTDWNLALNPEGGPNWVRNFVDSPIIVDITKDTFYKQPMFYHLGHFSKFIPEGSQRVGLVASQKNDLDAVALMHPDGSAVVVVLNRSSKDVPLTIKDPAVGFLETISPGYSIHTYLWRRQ

In the case of `N#CC(C#N)=Cc1ccc(O)c(O)c1`, the molecule was called inactive in test [1]. For the same molecule, in test [2], the Potency is 15.8 µM (active) and 5.01 µM (active). In addition, the activity change, negative = inhibition in [3] (at 38 µM (top of the series)) was -13.6%. In test [4] (at 38 µM (top of the series)), the activity, negative = inhibition is -24.2%.
Regarding `CC(=O)[C@H]1CC[C@H]2[C@@H]3CC[C@H]4C[C@H](O)CC[C@]4(C)[C@H]3C(=O)C[C@]12C`, the call in test [1] was inactive. For the same molecule, in test [3] (at 17.2 µM (top of the series)), the activity change, negative = inhibition was -29.1%. The activity, negative = inhibition in test [4] (at 17.2 µM (top of the series)) is -6.19%.
Taken in the same sequence, the figures for `O=C1CC[C@@]2(O)[C@H]3Cc4ccc(O)c5c4[C@@]2(CCN3CC2CC2)[C@H]1O5` were “inactive”, 1.18% and 2.9%.
For the molecule `CCCN1CCC[C@@H]2Cc3[nH]ncc3C[C@H]21`, the result in [1] and in [7] was inactive. Further, the Potency result in [2] is “inactive”. The activity change, negative = inhibition in [3] (at 17.2 µM (top of the series)) was 24.4%; in test [3] (at 38 µM (top of the series)) it was 7.41% and -8.14%. In addition, the activity, negative = inhibition is 8.2% in [4] (at 17.2 µM (top of the series)); -2.11% and 14.3% in test [4] (at 38 µM (top of the series)). Also, the Potency in test [5] is > 46 µM and > 20.6 µM; in test [6] it was > 46 µM and > 20.6 µM.
With `Nc1ccncc1`, the result in [1] and in [7] was inactive. Besides, the Potency result in test [2] is “inactive”. In addition, the activity change, negative = inhibition in [3] (at 38 µM (top of the series)) was -3.97%. The activity, negative = inhibition in test [4] (at 38 µM (top of the series)) was 18.2%.
Turning to `CN1C[C@H](CNC(=O)OCc2ccccc2)C[C@@H]2c3cccc4c3c(cn4C)C[C@H]21`, in test [1], the molecule was called inactive. Also, the activity change, negative = inhibition in [3] (at 17.2 µM (top of the series)) is 11.1%. Also, in [4] (at 17.2 µM (top of the series)), the activity, negative = inhibition was -8.15%.
Regarding `Clc1ccc(COC(Cn2ccnc2)c2ccc(Cl)cc2Cl)cc1` (stereo not given), the molecule was called inactive in test [1] and in test [7]. Further, the Potency in test [8] is 81.7 µM (active); in test [9], 95 µM; in test [5], more than 20.6 µM; in test [12], 39.8 µM (active). Further, in [4] (at 17.2 µM (top of the series)), the activity, negative = inhibition is -23%. The results for the activity change, negative = cytotoxicity in test [10], in [11] and in test [14] were -110% (active), -82% (active) and -83.1% (active), respectively. Moreover, the viability change, negative = cytotoxic in test [13] was -84.8% (active).
As for `c1ccc(C2CC2)c(OCC2=NCCN2)c1`, the outcome in test [1] and in [7] was inactive. Also, the Potency in test [2] is 15.8 µM (active) and 25.1 µM (active); in test [5], more than 46 µM; in [6] it was more than 46 µM. Moreover, the activity, negative = inhibition in test [4] (at 38 µM (top of the series)) is -9.49%.
For `O=c1[nH]c2ccccc2n1CCCN1CCC(n2c(=O)[nH]c3cc(Cl)ccc32)CC1`, the Potency in test [15] was more than 11.4 µM. Moreover, the molecule was classed as inactive in [1] and in test [7]. The activity change, negative = inhibition in [3] (at 7.69 µM (top of the series)) was -18.5%; in test [3] (at 17.2 µM (top of the series)), -16.6% and -16.4%; in [3] (at 38 µM (top of the series)), -15.8%. The activity, negative = inhibition in test [4] (at 7.69 µM (top of the series)) was -2.55%; in [4] (at 17.2 µM (top of the series)), 1.15% and 2.02%; in [4] (at 38 µM (top of the series)), -0.208%.
With `Cc1cccc(C)c1NC1=NCCCS1`, the result in test [1] and in test [7] was inactive. Besides, the Potency entry in test [2] was “inactive”. Besides, the activity change, negative = inhibition in test [3] (at 38 µM (top of the series)) was -14.8%. The figures for the activity, negative = inhibition in test [4] (at 17.2 µM (top of the series)) and in test [4] (at 38 µM (top of the series)) were 3.23% and 9.43%, respectively.
Turning to `CNCC(O)c1ccc(O)cc1` (stereo not given), the result in [1], in test [19] and in test [20] was inactive. For the same molecule, the Potency in [8] is more than 92 µM; in test [16] it was more than 92 µM; in test [17] it was more than 92 µM; in test [9], more than 92 µM; in test [18] it was more than 92 µM; in test [5] it was more than 20.6 µM. Further, the activity change, negative = inhibition in [3] (at 17.2 µM (top of the series)) is 19.4%. The activity, negative = inhibition in test [4] (at 17.2 µM (top of the series)) is 14.9%. Also, the activity change, negative = cytotoxicity is -10.6% in test [10], 2.22% in test [11] and -6.79% in test [14]. Moreover, the Potency result in [12] is “inactive”. In addition, in test [13], the viability change, negative = cytotoxic is -15.7%.
